L3MBTL1 inh: inhibitors of human L3MBTL1 | AlphaScreen L3MBTL1–H3K9me1 peptide binding | Potency, µM (titrated, usually from 57.1 µM), for inactives: at the top dose activity, negative = inhibition, most hits filed as inhibitors | 0.66% of 230,000 active; also: nearly all actives have a fitted effect of over 60% in size
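Displacement of a biotinylated histone H3(1-15) peptide monomethylated at Lys9 (75 nM) from L3MBTL1 (50 nM) was measured by AlphaScreen after a 30 min room-temperature compound incubation; cefsulodin titration served as intraplate control.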
APE1 inh: inhibitors of human APE1 endonuclease | Potency, µM (highest dose often 65.8 µM), for inactives: top-dose activity change, negative = inhibition, most hits filed as inhibitors | 0.35% of 350,000 active | P27695 | recombinant APE1, TAMRA/BHQ-2 abasic DNA cleavage fluorescence;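 also: plate controls were vehicle for no effect and reference inhibitor for full effect; nearly all actives have a fitted effect of over 55% in size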
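APE1 at 0.75 nM preincubated 15 min at room temperature with compound. Reaction then started with 50 nM double-stranded THF-abasic substrate labelled with TAMRA/BHQ-2, and 525/598 nm fluorescence read kinetically. Activity taken as third-minus-first read difference, normalized to DMSO and NSC13755 controls.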
WRN inhibitor: blocks human WRN helicase; Q14191; WRN helicase unwinding, fluorescent forked duplex, kinetic; Potency, µM (titrated, usually from 114 µM), inactives show at the top dose activity change, negative = inhibition, actives largely listed as inhibitors; 0.46% of 360,000 active; AID 651768; also: nearly all actives have a fitted effect of over 55% in size
Target sequence (Q14191 whole entry, looked up): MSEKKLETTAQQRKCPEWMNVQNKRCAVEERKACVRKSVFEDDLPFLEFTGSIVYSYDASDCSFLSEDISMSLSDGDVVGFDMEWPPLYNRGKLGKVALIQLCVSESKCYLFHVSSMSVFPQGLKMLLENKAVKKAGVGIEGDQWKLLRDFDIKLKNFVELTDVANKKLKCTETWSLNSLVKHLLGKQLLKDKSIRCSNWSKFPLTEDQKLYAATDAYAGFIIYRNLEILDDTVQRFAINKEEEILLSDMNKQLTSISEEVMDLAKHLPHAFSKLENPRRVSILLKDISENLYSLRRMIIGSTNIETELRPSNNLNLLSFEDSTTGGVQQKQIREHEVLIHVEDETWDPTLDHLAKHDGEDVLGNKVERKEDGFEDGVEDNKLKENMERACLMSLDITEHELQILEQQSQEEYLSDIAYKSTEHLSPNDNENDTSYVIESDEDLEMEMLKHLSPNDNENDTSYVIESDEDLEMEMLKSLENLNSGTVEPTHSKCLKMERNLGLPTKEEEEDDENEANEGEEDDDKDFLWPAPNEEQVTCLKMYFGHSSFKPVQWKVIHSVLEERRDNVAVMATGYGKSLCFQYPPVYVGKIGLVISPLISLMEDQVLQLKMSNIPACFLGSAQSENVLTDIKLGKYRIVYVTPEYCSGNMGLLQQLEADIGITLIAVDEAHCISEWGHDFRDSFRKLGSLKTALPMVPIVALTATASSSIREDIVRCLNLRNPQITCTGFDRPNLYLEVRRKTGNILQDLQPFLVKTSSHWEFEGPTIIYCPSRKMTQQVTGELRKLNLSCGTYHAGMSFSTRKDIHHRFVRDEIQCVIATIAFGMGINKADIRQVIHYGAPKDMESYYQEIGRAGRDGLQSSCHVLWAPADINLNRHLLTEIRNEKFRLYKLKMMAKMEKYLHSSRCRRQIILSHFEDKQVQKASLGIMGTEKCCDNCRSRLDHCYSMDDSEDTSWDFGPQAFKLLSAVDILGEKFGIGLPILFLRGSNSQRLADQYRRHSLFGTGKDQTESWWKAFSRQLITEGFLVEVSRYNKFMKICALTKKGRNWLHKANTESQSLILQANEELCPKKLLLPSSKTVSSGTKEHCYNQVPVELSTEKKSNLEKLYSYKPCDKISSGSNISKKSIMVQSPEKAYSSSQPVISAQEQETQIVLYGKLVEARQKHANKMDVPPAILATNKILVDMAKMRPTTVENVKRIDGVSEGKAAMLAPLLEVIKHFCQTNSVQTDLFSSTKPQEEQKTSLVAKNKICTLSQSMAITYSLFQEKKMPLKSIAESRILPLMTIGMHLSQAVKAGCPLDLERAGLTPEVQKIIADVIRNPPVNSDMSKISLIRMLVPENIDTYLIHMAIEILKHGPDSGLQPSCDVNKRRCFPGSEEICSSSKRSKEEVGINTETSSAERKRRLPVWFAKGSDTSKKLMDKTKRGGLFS
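Kinetic red-fluorescence monitoring (525/598 nm) tracks WRN helicase activity after 100 nM fluorophore-quencher forked duplex and 2 mM ATP are added to 20 nM enzyme pretreated 15 min at room temperature with compound.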
FEN1 inh: human FEN1 inhibition; P39748; 0.35% of 390,000 active; AID 588795; Recombinant FEN1 flap cleavage, fluorescence, 15 min; Potency, µM (doses to about 114 µM), for inactives: top-dose activity change, negative = inhibition, actives largely listed as inhibitors; also: nearly all actives have a fitted effect of over 65% in size
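FEN1 at 10 nM, compound pretreatment for 15 min (room temperature), 50 nM final substrate to initiate; endpoint reads at 0 and 15 min; DMSO-only plates used as vehicle background.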
BLM inh: inhibitors of human Bloom syndrome helicase BLM; P54132; recombinant BLM DNA unwinding, fluorescence dequenching; Potency, µM (doses to about 56.1 µM), for inactives: at the top dose activity change, negative = inhibition, most hits filed as inhibitors; 0.2% of 350,000 active;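 also: plate controls were vehicle for no effect and no enzyme for full effect; nearly all actives have a fitted effect of over 35% in size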
RECQ1 inh-1: RECQ1 (human) helicase inhibition | 0.54% of 240,000 active | Potency, µM (highest dose often 57.3 µM), for inactives: top-dose activity, negative = inhibition, most hits filed as inhibitors | RECQ1 DNA unwinding, red fluorescence kinetic read;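 also: plate controls were vehicle for no effect and no enzyme for full effect; nearly all actives have a fitted effect of over 30% in size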
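50 nM RECQ1T1 preincubated 15 min with compound in Tris pH 8.0 buffer with MgCl2, DTT, Tween-20 and 2.5 ug/ml poly(dI-dC); started with 200 nM TAMRA/BHQ-2 forked duplex and 2 mM ATP. Unwinding read as fluorescence (525/598 nm), two reads 2 h apart.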
RECQ1 conf: confirmation of human RECQ1 helicase inhibitors; shares compounds with RECQ1 inh-1; RECQ1 helicase DNA unwinding, fluorescence; Potency, µM (top dose mostly 229 µM), for the others: at the highest dose activity change, negative = inhibition, usual class: inhibitors; 28% of 610 active; also: nearly all actives have a fitted effect of over 45% in size
ADP FP counter: counter-screen for RECQ1 inhibitors: ADP displacement | shares compounds with RECQ1 inh-1 | ADP fluorescence polarization displacement counterscreen | Potency, µM (doses to about 228 µM), for the others: at the highest dose activity change, negative = inhibition, hits mostly inhibitors | 27% of 530 active | AID 2711; also: nearly all actives have a fitted effect of over 45% in size
RECQ1 inh-2: blocks human RECQ1 DNA unwinding; shares compounds with RECQ1 inh-1; recombinant RECQ1 DNA unwinding, red fluorescence; Potency, µM (titrated, usually from 119 µM), for inactives: top-dose activity, negative = inhibition, usual class: inhibitors; 15% of 1,100 active; AID 504841; also: nearly all actives have a fitted effect of over 50% in size
* hit, by the source's call; i = inactive; ? = inconclusive; . = no result given; [ ] = remark or other dose. The list is not random: actives were taken first. Their share in the collection is about 1%. Calls follow the shape of the dose curve; as a rule, active = well fitted curve in the direction sought with a large enough effect; inconclusive = small, poorly fitted or top-dose-only effect, or another doubt; inactive = no such curve, though single readings can be large; an effect the other way counts as inactive or inconclusive. Unless noted, % is scaled to controls: 0 for no effect and ±100 for the full control effect; potency is read from the fitted curve at half-maximal effect.

SMILES | L3MBTL1 inh | APE1 inh | WRN inhibitor | FEN1 inh | BLM inh | RECQ1 inh-1 | RECQ1 conf | ADP FP counter | RECQ1 inh-2
COc1ccc(/C=C2/SC(=S)N(Cc3ccccc3)C2=O)cc1O | . | -1.6% | -6.3% | -16.9% | -11.8% | . | . | . | .
COc1ccc(CN(C)C(=O)/C=C/[C@H]2O[C@@H](n3cc(C)c(=O)[nH]c3=O)C[C@@H]2O)cc1OC | . | . | -3.1% | . | . | . | . | . | .
Cc1cc(C)c(S(=O)(=O)NCc2ccc3c(c2)cc(C)n3C)c(C)c1 | -9.6% | -2.6% | ? | ? | -14.6% | ? | . | . | 56.2µM*
COc1ccc(/C=C2\SC(=O)N(CC(=O)NNC(=O)c3ccccc3O)C2=O)cc1 | -5.3% | 16.3% | -3.3% | 8.6% | -2.8% | 2.82µM* | . | . | ?
CCn1c(=O)c(C(=O)NNS(=O)(=O)c2ccc(C)cc2)c(O)c2ccccc21 | 9.7% | -2.5% | -10.0% | -2.0% | -6.7% | -6.7% | . | . | .
COC(=O)Nc1ccc(S(=O)(=O)N2CCCCC2C(=O)NCc2ccco2)cc1 (stereo not given) | . | 2.8% | -14.3% | -0.8% | 0.6% | -2.1% | -0.2% | 11.2% | .
CCOc1cc(NC(=O)c2cnccn2)c(OCC)cc1NC(=O)c1cccc(F)c1 | 0.6% | -0.6% | . | . | -1.0% | -2.2% | 8.7% | ? | .
COc1ccc2cc(-c3[nH]ncc3CN3CCCN(c4ccccc4)CC3)ccc2c1 | -15.2% | -7.1% | -11.4% | 2.4% | -6.0% | ? | . | . | -23.1%
COc1cc(/C=C2/C(=O)NN(c3ccc(F)cc3)C2=O)cc(Cl)c1O | . | -13.4% | -9.8% | -12.4% | 1.2% | . | . | . | .
O=C(NCc1ccc(F)cc1F)[C@@H]1CCCN1C(=O)[C@@H]1CCCN1C(=O)c1cccc2ccccc12 | . | . | 3.7% | . | . | . | . | . | .
O=C(CSc1nnc(-c2ccco2)n1Cc1ccccc1)c1ccc(F)cc1 | -22.0% | 0.8% | -17.2% | -23.7% | -12.7% | ? | . | . | -16.7%
CC(=O)Oc1ccc(C(=O)Nc2cccc(C(=O)c3cccc(NC(=O)c4ccc(OC(C)=O)cc4)c3)c2)cc1 | -7.6% | 15.3% | ? | ? | -28.5% | 14.1µM* | . | . | ?
N#C/C(=C\c1ccco1)C(=O)NCc1ccccc1 | -3.1% | -11.1% | 4.8% | 11.2% | -4.7% | -2.3% | . | . | .
O=C(COC(=O)c1ccc(Cl)nc1)NCc1ccco1 | 6.8% | 21.6% | 12.5% | 3.5% | -1.2% | 0.4% | . | . | .
CN1CCCC1CCNc1ccc2c(=O)c3ccccc3oc2c1 (stereo not given) | 9.8% | -18.7% | 13.4% | ? | 61.4% | . | . | . | .
COC(=O)c1ccc([C@H]2Nc3ccc(S(=O)(=O)Nc4ccc(C)cc4)cc3[C@H]3C=CC[C@H]32)cc1 | . | . | . | -8.9% | -17.2% | . | . | . | .
Cc1cc(C)cc(NC(=O)c2nnn(Cc3cc(C)ccc3C)c2N)c1 | -3.8% | 2.8% | -7.3% | ? | -8.9% | 1.78µM* | ? | ? | -18.0%
CCOC(=O)c1ccc(N2N=C(C)/C(=C/C=C/c3ccco3)C2=O)cc1 | 31.6µM* | 3.8% | -1.9% | 11.1% | 6.5% | ? | . | . | -3.3%
Cc1cccc(N2CCN(C(=O)c3ccccc3NC(=O)C3CC=CCC3C(=O)O)CC2)c1 (stereo not given) | . | -4.4% | 3.1% | 3.9% | -1.1% | i | 11.7% | -5.9% | .
CCC1CCCCC1 | . | 0.7% | . | . | 0.3% | -14.9% | . | . | .
C=CCn1c(=O)[nH]c2cc(C(=O)N3CCN(c4ccc(C(C)=O)cc4)CC3)ccc2c1=O | . | -7.4% | ? | -3.2% | -24.6% | 4.47µM* | ? | -1.8%[91.9 µM] | ?
COCCn1c(=O)c(-c2ccc(F)cc2)nc2cnc(OC)nc21 | . | -5.4% | . | . | 1.0% | -5.9% | . | . | .
O=C(NC1CCCC1)c1ccc2nc(-c3ccco3)c(-c3ccco3)nc2c1 | -27.2% | ? | 39.8µM* | ? | ? | ? | . | . | -20.7%
CC1=C(C(=O)N2CCOCC2)CC(CC(=O)NC2CCCCC2)C(=O)N1Cc1ccc(C(C)(C)C)cc1 (stereo not given) | . | . | 6.0% | . | . | . | . | . | .
CCN(CC)S(=O)(=O)c1ccc(OC)c(NC(=O)/C=C/c2ccco2)c1 | -0.4% | -10.4% | -8.2% | -17.8% | -17.9% | 25.1µM* | . | . | -27.8%
COc1ccc(NC(=O)CSc2ncnc3sc(C)cc23)cc1 | . | 10.6% | -7.1% | -1.8% | -3.8% | . | . | . | .
O=C([C@@H]1CC=C[C@@H]2CCN(C3CC3)C(=O)[C@@H]21)N1CCOCC1 | . | . | . | 20.2% | . | . | . | . | .

Screens as filed in PubChem.
